The record followed here is PubChem BioAssay AID652122 (NMMLSC, 2013).

A number with no mark means an inactive call.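 Rule for the calls: active = at least 15% of cells fluorescing red and green at top dose, and half-maximal dose below 10 µM; inactive = the rest.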

This assay is described as follows: myeloid differentiation promoters, wild-type HoxA9 cells, dose response, cell-based, flow cytometry, Powder Set01 subset01 (AID 652122). The settings on record: HoxA9 wt myeloid cells, GFP+/MAC1+ differentiation; series mostly up to 10 µM; percent double positive (differentiation): at the top concentration. On the technique in general: In flow cytometry, cells or beads pass a laser one at a time.
In the case of `Cc1ccc(Nc2nc(=O)c3cccnc3s2)c(Br)c1`, the “percent double positive (differentiation)” value was 14.1%.
The value for `O=C(O)c1cccnc1Nc1ccc(Cl)cc1` was 16.6%; that for `O=C(CCNC(=O)c1ccc(Cl)cc1)NC1CCCc2ccccc21` (stereo not drawn) was 9.24%.
